Measurements reported in PubChem BioAssay (NCATS).
Inconclusive results are not listed. Where a call stands in place of a potency, no number is given. Calls of active or inactive are those of the source. Calls come from the whole dose curve; as a rule, active = well fitted inhibition curve with a large enough effect; inconclusive = small, poorly fitted or top-dose-only effect; inactive = flat fitted curve, though single readings scatter.

The compounds below were run on MCC-26 (assay: qHTS assay to identify novel small-molecules to repurpose for Merkel cell carcinoma treatment (AID 1296009; note: nearly all actives have a fitted effect of over 60% in size)). Conditions: MCC and control cell lines, CellTiter-Glo viability, 72 h; series mostly up to 46 µM.
Text: MCC is a rare and aggressive neuroendocrine skin cancer with limited treatment options. Approximately 80% of MCCs have the Merkel cell polyomavirus (MCPyV) DNA integrated into the host genome (virus-positive: VP-MCC) and viral oncogenes drive oncogenesis. The remaining MCCs are virus-negative (VN-MCC) and are caused by UV mutagenesis. To identify novel treatments for VP-MCC and/or VN-MCC we screened three VP-MCC cell lines (WAGA, MKL-1, MKL-2), three VN-MCC cell lines (MCC-13, MCC-26, UISO), and four immortalized, non-transformed control cell lines (HaCaT, HEK293T, CRL7250, NIH-3T3) against ~2,400 compounds in the NCGC Pharmaceutical Collection (NPC) and ~1,900 compounds in the Mechanism Interrogation PlatE (MiPE). Using cell viability as a readout (CellTiter-Glo assay) we found both overlapping and distinct drugs that can be repurposed for the treatment of VP-MCC and VN-MCC.
A high-throughput screen was conducted in 1536-well white flat bottom plates (Corning) on a Kalypsys robotic system. Cell lines WAGA, MKL-1, MKL-2, MCC-13, MCC-26, UISO, HaCaT, HEK293T, CRL7250, and NIH-3T3 were screened against 2 small molecule annotated drug libraries NPC and MIPE in dose response (8 and 11 pt. respectively) measuring cell viability after 72 hours of incubation. […] A 1,536 pintool (Kalypsys) was used to transfer 23 nL of compound in DMSO to the 1,536-well assay plates. After 72 hr incubation at 37 degree celsius, 2.5 uL of CellTiter-Glo (Promega) was dispensed into each well using a BiorapTR. Plates were incubated at room temperature for 10 min, transferred to a ViewLux (PerkinElmer) and the luminescence was recorded using an exposure time of 2 seconds. Relative luminescence units (RLUs) were normalized to in-plate controls (no cells as a positive (cytotoxicity) control, DMSO as negative control) and the normalized data was processed using NCATS in-house software.
Potency is the fitted concentration of half-maximal effect.

Row | Compound | Potency
1 | CCCN1CCC[C@@H]2Cc3[nH]ncc3C[C@H]21 | inactive
2 | CN1C[C@H](CNC(=O)OCc2ccccc2)C[C@@H]2c3cccc4c3c(cn4C)C[C@H]21 | inactive
3 | O=C(O)C(=O)c1cn(Cc2ccccc2)c2ccc(-c3ccc(OC(F)(F)F)cc3)cc12 | inactive
4 | O=c1oc2ccccc2c(O)c1C(CC(O)c1ccc(-c2ccc(Br)cc2)cc1)c1ccccc1 (stereo not given) | inactive
5 | CC1=C2C[C@@H]3[C@@H](CC=C4C[C@@H](O)CC[C@@]43C)[C@@H]2CC[C@]12O[C@H]1C[C@H](C)CN[C@H]1[C@H]2C | inactive
6 | COC[C@H]1OC(=O)c2coc3c2[C@@]1(C)C1=C(C3=O)C2CCC(=O)[C@@]2(C)C[C@H]1OC(C)=O (stereo not given in full) | inactive
7 | CC(C)NCC(O)c1ccccc1Cl (stereo not given) | inactive
8 | C=C1CC[C@@]2(O)[C@H]3Cc4ccc(O)c5c4[C@@]2(CCN3CC2CC2)[C@H]1O5 | inactive
9 | Cc1ncc(CNC(=O)N(CCCl)N=O)c(N)n1 | inactive
10 | CN1CCN(C(=O)O[C@H]2c3nccnc3C(=O)N2c2ccc(Cl)cn2)CC1 | inactive
11 | O=P1(NCCCl)OCCCN1CCCl (stereo not given) | inactive
12 | N#CC(C#N)=Cc1ccc(O)c(O)c1 | inactive
13 | CC(=O)[C@H]1CC[C@H]2[C@@H]3CC[C@H]4C[C@H](O)CC[C@]4(C)[C@H]3C(=O)C[C@]12C | inactive
14 | NP(N)(=O)NC(=O)c1ccc(F)cc1 | inactive
15 | NCC1(CC(=O)O)CCCCC1 | inactive
16 | CCN(CC)CCOC(=O)C(O)(c1ccccc1)c1ccccc1 | inactive
17 | CC(C)CC(N(C)C)C1(c2ccc(Cl)cc2)CCC1 (stereo not given) | inactive
18 | Clc1ccc(CCC(Cn2ccnc2)Sc2c(Cl)cccc2Cl)cc1 (stereo not given) | inactive
19 | CCN(CC)C(=O)N[C@@H]1C=C2c3cccc4[nH]cc(c34)C[C@@H]2N(C)C1 | inactive
20 | COc1ccc(Cc2nccc3cc(OC)c(OC)cc23)cc1OC | inactive

Row | Compound | Potency
21 | C[C@]12CC[C@H]3[C@@H](CCC4=CC(=O)CC[C@@H]43)[C@@H]1CC[C@@H]2OC(=O)CCc1ccccc1 | inactive
22 | CC[N+]1(C)CCCC(OC(=O)C(O)(c2ccccc2)c2ccccc2)C1 (stereo not given) | inactive
23 | NCCc1cc(O)c(O)cc1O | inactive
24 | CN(C)[C@@H]1C(=O)C(C(N)=O)=C(O)[C@@]2(O)C(=O)C3=C(O)c4c(O)cccc4[C@@](C)(O)[C@H]3C[C@@H]12 | inactive
25 | CC1OC(C)OC(C)O1 (stereo not given) | inactive
26 | FC(F)(F)c1cccc(C2=CCN(CCc3ccc4ccccc4c3)CC2)c1 | inactive
27 | C=CCN1CC[C@]23c4c5ccc(O)c4O[C@H]2C(=O)CC[C@@]3(O)[C@H]1C5 | inactive
28 | C[C@H]1O[C@@H](O[C@H]2[C@@H](O)C[C@H](O[C@H]3[C@@H](O)C[C@H](O[C@H]4CC[C@@]5(C)[C@H](CC[C@@H]6[C@@H]5CC[C@]5(C)[C@@H](C7=CC(=O)OC7)CC[C@]65O)C4)O[C@@H]3C)O[C@@H]2C)C[C@H](O)[C@@H]1O | 42.2 nM (active)
29 | CCCC(C)(COC(N)=O)COC(=O)NC(C)C (stereo not given) | inactive
30 | CCOC(=O)C1(c2ccccc2)CCN(CCC(C#N)(c2ccccc2)c2ccccc2)CC1 | inactive
31 | CC(C)(C)NCC(O)c1cc(Cl)c(N)c(Cl)c1 (stereo not given) | inactive
32 | OCCOc1ccccc1 | inactive
33 | C#CCN(C)[C@H](C)Cc1ccccc1 | inactive
34 | COc1ccc(C(=O)c2c(C)n(CCN3CCOCC3)c3ccccc23)cc1 | inactive
35 | Oc1ccccc1-c1ccccc1 | inactive
36 | CCOP(=S)(OCC)Oc1cc(C)nc(C(C)C)n1 | inactive
37 | CCC(=O)C(CC(C)N(C)C)(c1ccccc1)c1ccccc1 (stereo not given) | inactive
38 | Cc1cccc(C)c1NC(=O)CN1CCCC1=O | inactive
39 | Fc1ccc(C(OCCN2CCN(CCCc3ccccc3)CC2)c2ccc(F)cc2)cc1 | inactive
40 | C[C@@H]1[C@@H](CC(C[C@H]2O[C@@H]3O[C@]4(C)CC[C@@H]5[C@H](C)CC[C@@H]([C@H]2C)[C@@]35OO4)C[S+](=O)([O-])c2ccc(COC(=O)N(C)C)cc2)O[C@@H]2O[C@]3(C)CC[C@H]4[C@H](C)CC[C@@H]1[C@@]24OO3 (stereo not given in full) | inactive
